Measured values reported in PubChem BioAssay (NCI).
Compounds without any hit were thinned out: in the full panel of roughly 83,000, 20% have a hit.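 48-hour exposure, single concentration, 96-well plates; percent growth endpoint where 0 means no net growth. Active: below 10.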 Active and inactive are the calls of the source.

Legend:
Test in all cases: NCI-60 one-dose screen, 48 h (100 = growth as untreated, 0 = no growth, -100 = all killed)
Conditions in all cases: 10 µM
[1] = tested on: 786-0 renal
[2] = tested on: SN12C renal
[3] = tested on: TK-10 renal
[4] = tested on: ACHN renal
[5] = tested on: CAKI-1 renal
[6] = tested on: A498 renal
[7] = tested on: RPMI-8226 leukemia
[8] = tested on: OVCAR-8 ovarian
[9] = tested on: OVCAR-5 ovarian
[10] = tested on: OVCAR-4 ovarian
[11] = tested on: SK-OV-3 ovarian
[12] = tested on: OVCAR-3 ovarian
[13] = tested on: NCI/ADR-RES ovarian
[14] = tested on: T-47D breast
[15] = tested on: BT-549 breast
[16] = tested on: MDA-MB-435 melanoma
[17] = tested on: MCF7 breast
[18] = tested on: HCT-116 colon
[19] = tested on: HCC-2998 colon
[20] = tested on: KM12 colon

Measured: growth

CC[C@]12C=CCN3CC[C@@]4(c5ccc(OC)cc5N(C)[C@H]4[C@@](O)(C(=O)OC)[C@@H]1OC(=O)CCC[P+](c1ccc(F)cc1)(c1ccc(F)cc1)c1ccc(F)cc1)[C@@H]32
active: [15] -9.4% | [16] 6.69% | [17] 7.7%
inactive: [1] 80.9% | [2] 16.6% | [3] 63.9% | [4] 101% | [5] 73.1% | [6] 101% | [7] 24.4% | [8] 28% | [9] 67% | [10] 48.6% | [11] 54.7% | [12] 21.1% | [13] 104% | [14] 10.4% | [18] 32.2% | [19] 22.4% | [20] 21.3%

CCOP(=O)(OCC)C(NC(C)=O)C(=O)SCCN (stereo not given)
inactive: [1] 103% | [2] 97.9% | [3] 99.5% | [4] 112% | [5] 101% | [6] 91.7% | [7] 109% | [8] 109% | [9] 104% | [10] 110% | [11] 117% | [12] 147% | [13] 105% | [14] 99.6% | [15] 111% | [16] 111% | [17] 95.5% | [18] 111% | [19] 104% | [20] 112%

O=C(/C=C/c1ccccc1Cl)c1nc2ccccc2n1Cc1ccc(F)cc1
inactive: [6] 62.5%
active: [1] -95.3% | [2] -89.4% | [3] -44.2% | [4] -88% | [5] -40.5% | [7] -29.7% | [8] -66.1% | [9] -66.3% | [10] 4.42% | [11] 8.31% | [12] -50.8% | [13] -56% | [14] -66.9% | [15] -92.2% | [16] -46.7% | [17] -59.3% | [18] -96.3% | [19] -99.7% | [20] -60.5%

O=C(/C=C/c1ccc(Cl)cc1Cl)c1nc2ccccc2n1Cc1ccc(F)cc1
inactive: [1] 19.8% | [2] 60.4% | [3] 93.6% | [4] 48.7% | [5] 53.3% | [6] 94.8% | [8] 56% | [9] 67.3% | [10] 63.2% | [11] 103% | [12] 31.7% | [13] 42.2% | [14] 27.2% | [15] 24.4% | [16] 43.9% | [19] 27.3% | [20] 53%
active: [7] -31.1% | [17] 5.98% | [18] 7.22%

CC(C)C[C@H](NC(=O)CNC(=O)C[C@H]1O[C@@H]2OC3(C)CC[C@H]4[C@H](C)CC[C@@H]([C@H]1C)[C@@]24OO3)B(O)O
inactive: [1] 21% | [3] 12.1% | [5] 19.2% | [6] 43.1% | [10] 22.1% | [11] 41.6% | [13] 94.2% | [17] 19.1%
active: [2] -53.1% | [4] 7.48% | [7] -14.5% | [8] 5.76% | [9] -28.3% | [12] -12.4% | [14] -32.8% | [15] -83.5% | [16] -61.2% | [18] -72.3% | [19] -95.1% | [20] -15.4%

CC[C@]12C=CCN3CC[C@@]4(c5ccc(OC)cc5N(C)[C@H]4[C@@](O)(C(=O)OC)[C@@H]1OC(=O)CCC[P+](C1CCCCC1)(C1CCCCC1)C1CCCCC1)[C@@H]32
inactive: [4] 32% | [6] 21.8% | [9] 11% | [10] 17.7% | [13] 100%
active: [1] -16.3% | [2] -40.5% | [3] -48.6% | [5] -8.49% | [7] -43.4% | [8] 1.19% | [11] -7.72% | [12] -48.6% | [14] -1.81% | [15] -97.4% | [16] -80.1% | [17] -72.2% | [18] 0.156% | [19] -92.6% | [20] -63.4%

CC[C@@]12CC(C(=O)OC)=C3Nc4cc5c(cc4[C@@]34CCN(C[C@H]3O[C@H]31)[C@@H]24)[C@@H]1[C@H](O5)[C@@H](O)[C@@]2(CC)CC(C(=O)OC)=C3Nc4cc(OC)ccc4[C@@]34CCN1[C@@H]24
active: [6] -15.3% | [7] 0.732% | [10] 5.36% | [12] 7.91% | [13] 1.32% | [15] -16.9% | [16] 9.48% | [17] 2.22% | [18] -0.466% | [19] -65%
inactive: [1] 22.2% | [2] 27.1% | [3] 16.2% | [4] 17.8% | [5] 12.9% | [8] 25.5% | [9] 34.3% | [11] 14.4% | [14] 25.7% | [20] 10.2%
